Results filed as inconclusive are left out. Unmarked numbers belong to inactive results. Calls of active or inactive are those of the source. The call rests on the fitted dose curve; in most records, active means well fitted inhibition curve with a large enough effect; inconclusive means small, poorly fitted or top-dose-only effect, or effect the other way; inactive means flat fitted curve, though single readings scatter.
target: ATPase family AAA domain-containing protein 5 (Homo sapiens) (UniProt Q96QE3); assay: Validation screen for small molecules that inhibit ELG1-dependent DNA repair in human embryonic kidney (HEK293T) cells expressing luciferase-tagged ELG1 (AID 493107); settings: HEK293T ELG1-luciferase level, luminescence, 5-fluorouridine co-treatment, 16 h; series mostly up to 46.1 µM; activity change, negative = decrease: at the top concentration; further: nearly all actives have a fitted effect of over 70% in size;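 on activity change, negative = decrease: inhibitors lower the ELG1-luciferase luminescence signal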
From the text: NIH Molecular Libraries Probe Production Network [MLPCN]
NIH Chemical Genomics Center [NCGC]
Assay Provider: Kyungjae Myung, NHGRI, NIH
Keywords: MLPCN, qHTS, NCGC, genotoxicity, cancer
Cancer cells divide rapidly compared to normal cells in the body. During cell division, cancer cells need to duplicate their genome by DNA replication. The failure of genome duplication leads to cancer cells' death. Therefore, inhibitors of DNA replication could specifically kill cancer cells. Based on this concept, many chemotherapeutic agents were developed and have been used to treat cancer patients. However, there are a limited number of agents available in the clinical setting, and some of those that do exist have low efficacy and severe side effects. Therefore, if we can find the compounds that effectively block DNA replication either by directly damaging DNA or by inhibiting other cellular mechanisms, the options for cancer treatment will be broadened. With this in mind, we developed a quantitative high-throughput ELG1-luciferase reporter gene assay. Small molecules that specifically block ELG1 function in response to DNA damage can be identified by monitoring the suppression of luciferase activity. Since ELG1 defines a pathway for repairing DNA damage, agents blocking ELG1 function can be used to sensitize cancer cells to chemotherapeutic agents whose mechanism of action involves the induction of DNA damage.
For genotoxicity screening, 2,000 cells in 4 uL/well were dispensed into white, solid-bottom 1536-well plates using a solenoid-based dispenser. Following transfer of 1 uL 5-Fluorouridine and 23 nL compound or DMSO vehicle by a pin tool, the plates were incubated 16 hr at 37 °C and 5% CO2. 5 ul ONE-Glo (Promega) was then added to each plate and following a 30 min incubation at room temperature, luciferase activity was quantified on a ViewLux CCD-based plate reader.
On the % scale 0 is the no-effect control and ±100 the full control effect; potency means the concentration at half of the fitted maximal effect.

Chain of ATPase family AAA domain-containing protein 5 (Homo sapiens) (Q96QE3 whole entry, looked up, the tested form may be a part): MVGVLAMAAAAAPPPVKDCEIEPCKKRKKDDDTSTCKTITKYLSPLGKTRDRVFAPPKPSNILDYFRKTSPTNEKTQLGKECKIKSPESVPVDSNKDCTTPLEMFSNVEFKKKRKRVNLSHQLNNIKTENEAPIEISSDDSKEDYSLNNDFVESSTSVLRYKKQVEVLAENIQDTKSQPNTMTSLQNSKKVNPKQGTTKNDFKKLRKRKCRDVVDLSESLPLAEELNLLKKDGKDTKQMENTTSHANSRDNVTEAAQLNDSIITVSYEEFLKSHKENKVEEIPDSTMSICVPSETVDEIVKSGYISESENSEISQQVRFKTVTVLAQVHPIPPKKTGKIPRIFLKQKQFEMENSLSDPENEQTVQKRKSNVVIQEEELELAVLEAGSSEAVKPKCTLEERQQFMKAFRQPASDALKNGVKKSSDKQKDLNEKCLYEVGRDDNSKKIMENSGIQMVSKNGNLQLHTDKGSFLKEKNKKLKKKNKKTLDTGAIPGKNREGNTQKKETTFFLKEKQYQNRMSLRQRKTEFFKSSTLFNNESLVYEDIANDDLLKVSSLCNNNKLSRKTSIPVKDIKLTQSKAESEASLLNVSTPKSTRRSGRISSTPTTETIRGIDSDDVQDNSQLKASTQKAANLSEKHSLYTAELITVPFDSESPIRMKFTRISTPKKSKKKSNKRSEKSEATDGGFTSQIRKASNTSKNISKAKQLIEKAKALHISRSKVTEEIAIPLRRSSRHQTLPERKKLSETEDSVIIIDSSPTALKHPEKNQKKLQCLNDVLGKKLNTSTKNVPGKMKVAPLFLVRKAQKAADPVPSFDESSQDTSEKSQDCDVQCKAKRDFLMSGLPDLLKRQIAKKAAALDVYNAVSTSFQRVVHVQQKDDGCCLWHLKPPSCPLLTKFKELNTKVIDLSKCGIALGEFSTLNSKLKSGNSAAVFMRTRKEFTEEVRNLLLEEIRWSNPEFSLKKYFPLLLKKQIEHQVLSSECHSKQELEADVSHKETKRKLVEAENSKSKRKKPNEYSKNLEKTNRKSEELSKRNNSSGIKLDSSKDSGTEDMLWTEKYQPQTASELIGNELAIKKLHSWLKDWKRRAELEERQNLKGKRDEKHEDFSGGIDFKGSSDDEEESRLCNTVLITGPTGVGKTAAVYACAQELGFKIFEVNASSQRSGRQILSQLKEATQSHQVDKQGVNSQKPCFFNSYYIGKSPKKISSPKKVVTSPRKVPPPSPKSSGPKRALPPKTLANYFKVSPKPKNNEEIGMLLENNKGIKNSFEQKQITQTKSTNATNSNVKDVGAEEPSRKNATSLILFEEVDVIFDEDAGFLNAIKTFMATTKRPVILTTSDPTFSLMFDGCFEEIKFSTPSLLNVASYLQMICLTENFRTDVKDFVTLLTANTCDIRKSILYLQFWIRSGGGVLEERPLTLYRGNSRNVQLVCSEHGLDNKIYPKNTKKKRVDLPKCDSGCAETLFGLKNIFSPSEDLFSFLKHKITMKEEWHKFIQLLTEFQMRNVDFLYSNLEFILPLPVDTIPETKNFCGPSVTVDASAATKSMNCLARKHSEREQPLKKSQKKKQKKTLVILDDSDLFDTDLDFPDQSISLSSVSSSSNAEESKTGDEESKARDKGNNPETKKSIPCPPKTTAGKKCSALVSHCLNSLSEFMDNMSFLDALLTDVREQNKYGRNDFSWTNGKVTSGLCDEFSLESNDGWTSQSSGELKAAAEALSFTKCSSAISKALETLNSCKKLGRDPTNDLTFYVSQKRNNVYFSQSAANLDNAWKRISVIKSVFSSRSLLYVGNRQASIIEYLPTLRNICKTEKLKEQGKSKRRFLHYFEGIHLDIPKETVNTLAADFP

| SMILES | activity change, negative = decrease | Potency |
| --- | --- | --- |
| [Li+] | 12.6% |  |
| NCCNS(=O)(=O)c1cccc2c(Cl)cccc12 | -24.6% |  |
| O=C(O)/C=C/c1cnc[nH]1 | 1.84% |  |
| NCC(O)C1CCCCCCC1 (stereo not given) | 3.97% |  |
| CSC(N)=NCCC[C@H](N)C(=O)O | 7.94% |  |
| CC#CCOC(=O)c1c(C)nc2sc3c(c2c1N)CCC(O)C3 (stereo not given) | -11.3% |  |
| CSC(=N)N | 4.75% |  |
| CC(C)Cn1c(=O)n(C)c(=O)c2[nH]cnc21 | 21.1% |  |
| O=C1OC(=O)C2C3CCC(O3)C12 (stereo not given) | 29.2% |  |
| NC(=O)CC[C@H](N)C(=O)O | 17.9% |  |
| N[C@H](C(=O)O)[C@H](Cc1ccccc1)C(=O)O | 23.3% |  |
| COc1ccc(NC(=O)c2ccc(-c3ccc(-c4noc(C)n4)cc3C)cc2)cc1N1CCN(C)CC1 |  | 20.6 µM (active) |
| CC1CNCCN1S(=O)(=O)c1cccc2cnccc12 (stereo not given) |  | 8.2 µM (active) |
| C=C1C[C@@]23CC[C@H]4[C@@](C)(CCC[C@@]4(C)C(=O)OC4OC(CO)C(O)C(O)C4O)[C@@H]2CC[C@]1(OC1OC(CO)C(O)C(O)C1OC1OC(CO)C(O)C(O)C1O)C3 (stereo not given in full) | 28.9% |  |
| S=C(S)N1CCCC1 | 2.57% |  |
| CC(C)NC[C@H](O)COc1ccc(CC(N)=O)cc1 | 16.1% |  |
| C[C@H]1CC2C3CCC4=CC(=O)C=C[C@]4(C)[C@@]3(Cl)[C@@H](O)C[C@]2(C)[C@@]1(O)C(=O)CO (stereo not given in full) | 14.2% |  |
| O=[N+]([O-])c1cccc2c(Br)[nH]nc12 | 13% |  |
| Oc1cc2c(cc1O)C(c1ccccc1)CNCC2 (stereo not given) | -0.939% |  |
| COc1cc(/C=C(\C#N)C(=O)Nc2nnc(C(F)(F)F)s2)ccc1OCc1ccc(C(F)(F)F)cc1C(F)(F)F | 17% |  |

| SMILES | activity change, negative = decrease | Potency |
| --- | --- | --- |
| NC(N)=NC(N)=Nc1ccccc1 | -3.98% |  |
| O=C(O)c1cccnc1C(=O)O | 2.39% |  |
| CCOC(=O)C12CC1/C(=N/O)c1ccccc1O2 (stereo not given) | 23.7% |  |
| CN1CCC2(CCN3CCc4c(oc5ccccc45)C3C2)N(C)C1=O (stereo not given) | 13.2% |  |
| CCC(=O)N1CCN(C(=O)c2ccccc2)CC1 | 0.587% |  |
| Oc1ccc(/C=C/c2ccc(/C=C/c3ccc(O)cc3)c(Br)c2)cc1 | -3.56% |  |
| CN(C)CCC(c1ccc(Br)cc1)c1ccccn1 (stereo not given) | 11.3% |  |
| CN(C)C(=O)/N=N/C(=O)N(C)C | 3.28% |  |
| CN(C)CCCc1cc(C(=O)Nc2ccc(-c3ccncc3)cc2)ccc1O | 12.9% |  |
| CC(=O)O[C@H]1Cc2ccccc2N(C(N)=O)c2ccccc21 | 13% |  |
| C=CCN1CCc2c(cc(O)c(O)c2Br)[C@@H](c2ccccc2)C1 | -0.802% |  |
| N=C(N)c1ccc(N)cc1 | 8.95% |  |
| Nc1ccc(N2C(=O)c3ccccc3C2=O)c(Cl)c1 | 25.1% |  |
| O=C(O)C1=CCNCC1 | 5.56% |  |
| COc1cc(/C=C(\C#N)C(=O)c2ccc(O)c(O)c2)cc(I)c1O | 7.13% |  |
| O=C(O)c1ccccc1Nc1ccccc1 | 7.51% |  |
| NC(C(=O)N[C@@H]1C(=O)N2C(C(=O)O)=C(Cl)CS[C@H]12)c1ccccc1 (stereo not given in full) | -4.87% |  |
| O=C(O)C1CCCNC1 (stereo not given) | 17.4% |  |
| Nn1nnc2ccccc21 | -0.504% |  |
| C=CCN1CCc2c(cc(O)c(O)c2Cl)C(c2ccccc2)C1 (stereo not given) | 14.3% |  |

Reference: PubChem BioAssay (NCATS)
